target: ETV1 (Homo sapiens, UniProt P50549 1-477); experiment: DAPPL (digital affinity profiling via proximity ligation, sequencing); 10 mM Tris-HCl pH 7.5, 50 mM NaCl, 1 mM DTT, 4% glycerol, room temperature, 30 min; GST-TFs on glutathione beads, 16-mer random dsDNA library, 0.1% formaldehyde crosslink after washing; high values mean tight binding; conditions: protein: recombinant; tags: N-terminal GST; dsDNA, one strand shown
How it was run: (§1)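 Pools of DNA-barcoded human transcription factors, expressed in yeast as GST fusions on glutathione beads and combined with a tag-only sample, were incubated with 200 nmole of a 16-mer random double-stranded DNA library. Incubation took 30 min at room temperature in Tris/NaCl/DTT/glycerol buffer and was followed by washing, 0.1% formaldehyde crosslinking, proximity ligation (BsaI/T4 ligase, 1 h, 37 °C), PCR amplification and sequencing on an Illumina NextSeq500. Binding signal is the ratio of a hexamer's read frequency for a factor to its frequency for the tag-only sample.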

Sequence of ETV1 (P50549 whole entry, the tested form may be a part): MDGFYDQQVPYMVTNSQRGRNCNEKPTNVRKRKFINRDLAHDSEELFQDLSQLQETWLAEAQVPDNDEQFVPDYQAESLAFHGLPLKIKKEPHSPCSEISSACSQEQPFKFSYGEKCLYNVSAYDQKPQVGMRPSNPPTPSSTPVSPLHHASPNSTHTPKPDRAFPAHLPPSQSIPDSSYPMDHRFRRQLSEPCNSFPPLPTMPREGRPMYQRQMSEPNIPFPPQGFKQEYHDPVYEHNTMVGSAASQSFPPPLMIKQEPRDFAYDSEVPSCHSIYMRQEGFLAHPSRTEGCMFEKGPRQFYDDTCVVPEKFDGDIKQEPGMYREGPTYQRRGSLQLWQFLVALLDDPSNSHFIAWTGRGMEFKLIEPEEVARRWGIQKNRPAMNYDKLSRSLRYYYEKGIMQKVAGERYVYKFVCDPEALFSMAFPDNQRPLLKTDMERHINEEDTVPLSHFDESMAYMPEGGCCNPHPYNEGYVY

Sequence	binding signal
TCTTCG	1.47 fold enrichment (6-mer frequency, TF over GST control)
GCTTTG	1.16 fold enrichment (6-mer frequency, TF over GST control)
TCTCTG	1.46 fold enrichment (6-mer frequency, TF over GST control)
TAAAAG	1.18 fold enrichment (6-mer frequency, TF over GST control)
CCTTAA	1.34 fold enrichment (6-mer frequency, TF over GST control)
CTTTTT	1.32 fold enrichment (6-mer frequency, TF over GST control)
CTTCAA	1.36 fold enrichment (6-mer frequency, TF over GST control)
ACTAAA	1.31 fold enrichment (6-mer frequency, TF over GST control)
ATATCC	2.72 fold enrichment (6-mer frequency, TF over GST control)
AATCTC	1.34 fold enrichment (6-mer frequency, TF over GST control)
TACCCG	1.55 fold enrichment (6-mer frequency, TF over GST control)
CCTGTT	1.69 fold enrichment (6-mer frequency, TF over GST control)
TTTTCC	1.65 fold enrichment (6-mer frequency, TF over GST control)
AAAACT	1.13 fold enrichment (6-mer frequency, TF over GST control)
TAATAC	1.11 fold enrichment (6-mer frequency, TF over GST control)
GACTTC	2.56 fold enrichment (6-mer frequency, TF over GST control)
ATGGCA	1.27 fold enrichment (6-mer frequency, TF over GST control)
TCCGAC	1.55 fold enrichment (6-mer frequency, TF over GST control)
TTACAG	1.2 fold enrichment (6-mer frequency, TF over GST control)
AATTTC	1.79 fold enrichment (6-mer frequency, TF over GST control)

Sequence	binding signal
ACCAAT	1.3 fold enrichment (6-mer frequency, TF over GST control)
TAACAC	1.19 fold enrichment (6-mer frequency, TF over GST control)
TTAGGG	1.03 fold enrichment (6-mer frequency, TF over GST control)
CTACAC	1.28 fold enrichment (6-mer frequency, TF over GST control)
CTAGCT	1.24 fold enrichment (6-mer frequency, TF over GST control)
ATCCAT	1.14 fold enrichment (6-mer frequency, TF over GST control)
TAGTAC	1.14 fold enrichment (6-mer frequency, TF over GST control)
TTTGAA	1.19 fold enrichment (6-mer frequency, TF over GST control)
AACCTA	1.1 fold enrichment (6-mer frequency, TF over GST control)
GATGTT	1.25 fold enrichment (6-mer frequency, TF over GST control)
CCTTAG	1.22 fold enrichment (6-mer frequency, TF over GST control)
CGCGCT	1.15 fold enrichment (6-mer frequency, TF over GST control)
CATCTA	1.16 fold enrichment (6-mer frequency, TF over GST control)
TCTATT	1.25 fold enrichment (6-mer frequency, TF over GST control)
CTATTT	1.74 fold enrichment (6-mer frequency, TF over GST control)
TTCAGG	1.15 fold enrichment (6-mer frequency, TF over GST control)
GCTATA	1.14 fold enrichment (6-mer frequency, TF over GST control)
CTCATT	1.52 fold enrichment (6-mer frequency, TF over GST control)
CAATTT	1.35 fold enrichment (6-mer frequency, TF over GST control)

target: T1, ERF (Homo sapiens, UniProt P50548 1-548); experiment: as above; conditions: protein: recombinant; tags: N-terminal GST; dsDNA, one strand shown
T1 sequence: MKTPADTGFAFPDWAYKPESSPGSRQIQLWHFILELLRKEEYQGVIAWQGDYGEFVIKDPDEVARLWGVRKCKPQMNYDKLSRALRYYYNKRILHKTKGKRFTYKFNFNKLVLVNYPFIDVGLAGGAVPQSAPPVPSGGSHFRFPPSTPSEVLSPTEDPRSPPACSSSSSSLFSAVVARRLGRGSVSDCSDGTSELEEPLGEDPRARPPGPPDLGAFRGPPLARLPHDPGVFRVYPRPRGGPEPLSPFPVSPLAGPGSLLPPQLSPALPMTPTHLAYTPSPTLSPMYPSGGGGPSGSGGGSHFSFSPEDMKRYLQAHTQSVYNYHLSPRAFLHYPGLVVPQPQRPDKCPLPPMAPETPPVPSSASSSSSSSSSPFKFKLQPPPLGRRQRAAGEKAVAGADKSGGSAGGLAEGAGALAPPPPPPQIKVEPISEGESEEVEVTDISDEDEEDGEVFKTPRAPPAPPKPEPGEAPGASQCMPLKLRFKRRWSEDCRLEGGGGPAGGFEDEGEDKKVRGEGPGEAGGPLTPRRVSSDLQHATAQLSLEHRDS
How it was run: as §1

Sequence	binding signal
TCTTCG	1.45 fold enrichment (6-mer frequency, TF over GST control)
GCTTTG	1.09 fold enrichment (6-mer frequency, TF over GST control)
TCTCTG	1.49 fold enrichment (6-mer frequency, TF over GST control)
TAAAAG	1.2 fold enrichment (6-mer frequency, TF over GST control)
CCTTAA	1.29 fold enrichment (6-mer frequency, TF over GST control)
CTTTTT	1.31 fold enrichment (6-mer frequency, TF over GST control)
CTTCAA	1.41 fold enrichment (6-mer frequency, TF over GST control)
ACTAAA	1.27 fold enrichment (6-mer frequency, TF over GST control)
ATATCC	2.67 fold enrichment (6-mer frequency, TF over GST control)
AATCTC	1.27 fold enrichment (6-mer frequency, TF over GST control)
TACCCG	1.41 fold enrichment (6-mer frequency, TF over GST control)
CCTGTT	1.66 fold enrichment (6-mer frequency, TF over GST control)
TTTTCC	1.65 fold enrichment (6-mer frequency, TF over GST control)
AAAACT	1.2 fold enrichment (6-mer frequency, TF over GST control)
TAATAC	1.14 fold enrichment (6-mer frequency, TF over GST control)
GACTTC	2.25 fold enrichment (6-mer frequency, TF over GST control)
ATGGCA	1.23 fold enrichment (6-mer frequency, TF over GST control)
TCCGAC	1.57 fold enrichment (6-mer frequency, TF over GST control)
TTACAG	1.32 fold enrichment (6-mer frequency, TF over GST control)
AATTTC	1.7 fold enrichment (6-mer frequency, TF over GST control)

Sequence	binding signal
ACCAAT	1.32 fold enrichment (6-mer frequency, TF over GST control)
TAACAC	1.22 fold enrichment (6-mer frequency, TF over GST control)
TTAGGG	1.21 fold enrichment (6-mer frequency, TF over GST control)
CTACAC	1.31 fold enrichment (6-mer frequency, TF over GST control)
CTAGCT	1.21 fold enrichment (6-mer frequency, TF over GST control)
ATCCAT	1.26 fold enrichment (6-mer frequency, TF over GST control)
TAGTAC	1.13 fold enrichment (6-mer frequency, TF over GST control)
TTTGAA	1.11 fold enrichment (6-mer frequency, TF over GST control)
AACCTA	1.03 fold enrichment (6-mer frequency, TF over GST control)
GATGTT	1.24 fold enrichment (6-mer frequency, TF over GST control)
CCTTAG	1.22 fold enrichment (6-mer frequency, TF over GST control)
CGCGCT	1.44 fold enrichment (6-mer frequency, TF over GST control)
CATCTA	1.19 fold enrichment (6-mer frequency, TF over GST control)
TCTATT	1.26 fold enrichment (6-mer frequency, TF over GST control)
CTATTT	1.63 fold enrichment (6-mer frequency, TF over GST control)
TTCAGG	1.15 fold enrichment (6-mer frequency, TF over GST control)
GCTATA	1.16 fold enrichment (6-mer frequency, TF over GST control)
CTCATT	1.35 fold enrichment (6-mer frequency, TF over GST control)
CAATTT	1.36 fold enrichment (6-mer frequency, TF over GST control)

target: T2, ETV3L (Homo sapiens, UniProt Q6ZN32 1-361); experiment: as above; conditions: protein: recombinant; tags: N-terminal GST; dsDNA, one strand shown
T2 sequence: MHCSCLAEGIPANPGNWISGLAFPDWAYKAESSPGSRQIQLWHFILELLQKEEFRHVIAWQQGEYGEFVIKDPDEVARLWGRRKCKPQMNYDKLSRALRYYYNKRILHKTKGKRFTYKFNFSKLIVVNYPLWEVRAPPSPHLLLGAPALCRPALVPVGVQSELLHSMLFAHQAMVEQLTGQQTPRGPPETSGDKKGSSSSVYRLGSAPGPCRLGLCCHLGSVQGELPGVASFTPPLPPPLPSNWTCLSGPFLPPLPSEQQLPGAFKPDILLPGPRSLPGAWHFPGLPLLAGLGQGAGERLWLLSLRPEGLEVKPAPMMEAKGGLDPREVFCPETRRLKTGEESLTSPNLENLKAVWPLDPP
How it was run: as §1

Sequence	binding signal
TCTTCG	1.48 fold enrichment (6-mer frequency, TF over GST control)
GCTTTG	1.19 fold enrichment (6-mer frequency, TF over GST control)
TCTCTG	1.49 fold enrichment (6-mer frequency, TF over GST control)
TAAAAG	1.1 fold enrichment (6-mer frequency, TF over GST control)
CCTTAA	1.44 fold enrichment (6-mer frequency, TF over GST control)
CTTTTT	1.35 fold enrichment (6-mer frequency, TF over GST control)
CTTCAA	1.3 fold enrichment (6-mer frequency, TF over GST control)
ACTAAA	1.32 fold enrichment (6-mer frequency, TF over GST control)
ATATCC	2.57 fold enrichment (6-mer frequency, TF over GST control)
AATCTC	1.15 fold enrichment (6-mer frequency, TF over GST control)
TACCCG	1.56 fold enrichment (6-mer frequency, TF over GST control)
CCTGTT	1.79 fold enrichment (6-mer frequency, TF over GST control)
TTTTCC	1.71 fold enrichment (6-mer frequency, TF over GST control)
AAAACT	1.19 fold enrichment (6-mer frequency, TF over GST control)
TAATAC	1.1 fold enrichment (6-mer frequency, TF over GST control)
GACTTC	2.41 fold enrichment (6-mer frequency, TF over GST control)
ATGGCA	1.2 fold enrichment (6-mer frequency, TF over GST control)
TCCGAC	1.47 fold enrichment (6-mer frequency, TF over GST control)
TTACAG	1.22 fold enrichment (6-mer frequency, TF over GST control)
AATTTC	1.73 fold enrichment (6-mer frequency, TF over GST control)

Sequence	binding signal
ACCAAT	1.28 fold enrichment (6-mer frequency, TF over GST control)
TAACAC	1.24 fold enrichment (6-mer frequency, TF over GST control)
TTAGGG	1.14 fold enrichment (6-mer frequency, TF over GST control)
CTACAC	1.4 fold enrichment (6-mer frequency, TF over GST control)
CTAGCT	1.29 fold enrichment (6-mer frequency, TF over GST control)
ATCCAT	1.11 fold enrichment (6-mer frequency, TF over GST control)
TAGTAC	1.1 fold enrichment (6-mer frequency, TF over GST control)
TTTGAA	1.19 fold enrichment (6-mer frequency, TF over GST control)
AACCTA	1.05 fold enrichment (6-mer frequency, TF over GST control)
GATGTT	1.31 fold enrichment (6-mer frequency, TF over GST control)
CCTTAG	1.26 fold enrichment (6-mer frequency, TF over GST control)
CGCGCT	1.18 fold enrichment (6-mer frequency, TF over GST control)
CATCTA	1.16 fold enrichment (6-mer frequency, TF over GST control)
TCTATT	1.28 fold enrichment (6-mer frequency, TF over GST control)
CTATTT	1.82 fold enrichment (6-mer frequency, TF over GST control)
TTCAGG	1.1 fold enrichment (6-mer frequency, TF over GST control)
GCTATA	1.08 fold enrichment (6-mer frequency, TF over GST control)
CTCATT	1.47 fold enrichment (6-mer frequency, TF over GST control)
CAATTT	1.33 fold enrichment (6-mer frequency, TF over GST control)

— publication PMC7862700, “An all-to-all approach to the identification of sequence-specific readers for epigenetic DNA modifications on cytosine”
